Hits are enriched below; roughly 7.4% of the tested compounds scored in any of these assays.
NPC1 prom act = qHTS Assay for NPC1 Promoter Activators; Huh7 NPC1 promoter luciferase reporter, 24 h; Potency, µM (top dose mostly 9.22 µM), without a hit: at the top dose activation, most hits filed as activators; hit rate 2.4% among 320,000; AID 485313, 2010; also: % of control where 0% means no effect; nearly all actives have a fitted effect of over 60% in size
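In 1536-well qHTS, Huh7 cells harboring an NPC1 promoter–luciferase construct received compound for 24 h; activation was quantified by luminescence following luciferase reagent addition.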
ELG1 genotox = qHTS screen for small molecules that induce genotoxicity in human embryonic kidney (HEK293T) cells expressing luciferase-tagged ELG1. HEK293T ELG1-luciferase reporter, luminescence, 16 h. Potency, µM (series often up to 46 µM), inactives show at the top dose activity change, positive = activation, most hits filed as activators. hit rate 1.3% among 330,000; also: % of control where 0% means no effect; nearly all actives have a fitted effect of over 60% in size
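After overnight (16 hr) compound treatment at 37 °C, ELG1-luciferase HEK293T cells were lysed with ONE-Glo; luminescence quantified 30 min later at room temperature.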
FLuc counter = qHTS profiling assay for firefly luciferase inhibitor/activator using purifed enzyme and Km concentrations of substrates (counterscreen for miR-21 project); Luciferin 4-monooxygenase (Photinus pyralis), P08659; purified FLuc, Km substrates, luminescence inhibition; Potency, µM (titrated, usually from 57.5 µM), without a hit: at the highest dose activity change, negative = inhibition, most hits filed as inhibitors; hit rate 6.9% among 360,000;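 also: plate controls were vehicle for no effect and reference inhibitor for full effect; nearly all actives have a fitted effect of over 55% in size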
Target sequence (P08659 whole entry, looked up): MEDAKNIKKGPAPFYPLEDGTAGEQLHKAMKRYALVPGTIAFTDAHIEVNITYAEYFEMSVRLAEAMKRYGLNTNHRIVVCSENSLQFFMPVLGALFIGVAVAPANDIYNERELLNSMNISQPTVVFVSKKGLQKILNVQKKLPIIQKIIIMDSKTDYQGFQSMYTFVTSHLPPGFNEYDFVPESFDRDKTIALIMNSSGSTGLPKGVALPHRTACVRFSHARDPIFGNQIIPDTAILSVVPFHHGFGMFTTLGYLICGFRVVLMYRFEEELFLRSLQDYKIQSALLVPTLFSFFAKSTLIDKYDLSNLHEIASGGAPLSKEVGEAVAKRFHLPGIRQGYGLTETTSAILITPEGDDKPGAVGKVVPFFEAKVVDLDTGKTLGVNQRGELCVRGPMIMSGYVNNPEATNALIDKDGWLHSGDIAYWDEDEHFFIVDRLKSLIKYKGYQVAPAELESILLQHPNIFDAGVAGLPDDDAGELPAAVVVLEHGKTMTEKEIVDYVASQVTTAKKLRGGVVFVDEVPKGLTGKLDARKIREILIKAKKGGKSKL
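Purified P. pyralis luciferase, 10 nM final, with Km-level 10 uM D-luciferin and 10 uM ATP in 50 mM Tris acetate pH 7.5, 10 mM Mg acetate, 0.01% Tween-20, 0.05% BSA; 6-point qHTS titration about 60 µM downward; luminescence read.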
SMN2 splice enh = qHTS Assay for Enhancers of SMN2 Splice Variant Expression. Potency, µM (top dose mostly 46.1 µM), inactives show top-dose activity change, positive = activation, most hits filed as activators. hit rate 2.8% among 210,000. AID 1458, 2008. HEK293 SMN2-luciferase splicing reporter, luminescence, 30-36 h; also: % of control where 0% means no effect; nearly all actives have a fitted effect of over 55% in size
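HEK293 cells carry an SMN2 minigene-luciferase reporter in which exon 7 inclusion puts luciferase in frame. Cells were seeded at 2000 cells/well, attached for 10-12 hours, then exposed to compounds for 30-36 hours at 37C before ONE-Glo luminescence.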
Rab9 promoter act = qHTS Assay for Rab9 Promoter Activators | Huh7 Rab9 promoter-luciferase reporter, luminescence, 24 h | Potency, µM (top dose mostly 9.22 µM), without a hit: top-dose activation, negative = inhibition, actives largely listed as activators | hit rate 2.8% among 320,000; also: % of control where 0% means no effect; nearly all actives have a fitted effect of over 60% in size
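Stable Rab9-luc Huh7, 1500 cells/well, 2 h settle; cmpd in DMSO, 24 h, 37 °C/5% CO2; luciferase reagent 10 min RT; luminescence.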
Numbers without * were called inactive; ? = inconclusive; nt = no result given; [ ] = remark or other dose. Calls follow the shape of the dose curve; as a rule, active = well fitted curve in the direction sought with a large enough effect; inconclusive = small, poorly fitted or top-dose-only effect, or another doubt; inactive = no such curve, though single readings can be large; an effect the other way counts as inactive or inconclusive. Potency is read from the fitted curve at half-maximal effect.

SMILES	NPC1 prom act	ELG1 genotox	FLuc counter	SMN2 splice enh	Rab9 promoter act
Cc1c(CC(=O)NCCCC(=O)O)c(=O)oc2cc3oc4c(c3cc12)CCCC4	0.3%	2.3%	21.3µM*	nt	-3.5%
CCc1cnc2c(c1SCC(=O)NCc1ccccc1)c(=O)n(C)c(=O)n2C	nt	nt	-3.9%	nt	nt
c1cnc2c(OCc3nc4ccccc4[nH]3)cccc2c1	3.98µM*	?	9.53µM*	11.2µM*	2.24µM*
N#Cc1c(C(F)(F)F)cc(-c2cccs2)nc1SCc1ccccc1F	nt	nt	3.6%	0.8%	nt
COc1ccc(-n2cc(CNCC3CCOCC3)c(-c3cccc(F)c3)n2)cc1	-5.4%	-3.3%	?	nt	-5.1%
CN(C)c1cccc(C(=O)N/N=C/c2ccccc2F)c1	0.708µM*	1.03µM*	0.601µM*	1.41µM*	0.355µM*
Cc1cc(N/N=C/c2ccc(Cl)cc2Cl)nc(NCc2ccccc2)n1	-9.3%	-9.2%	?	-49.0%	-10.4%
CCc1nnc(NS(=O)(=O)c2ccc(NC(=O)c3ccc(Br)cc3)cc2)s1	-5.8%	-0.4%	26.9µM*	nt	0.1%
COc1ccc(NC(=O)/C=C/c2cccc(F)c2)cn1	2µM*	?	7.57µM*	11.2µM*	2.24µM*
Cn1c(=S)c2[nH]c(SCCN3C(=O)c4ccccc4C3=O)nc2n(C)c1=O	nt	nt	nt	3.6%[9.22 µM]	nt
O=C(NCCc1ccc(O)cc1)c1ccc(Cl)cc1	?	?	12µM*	31.6µM*	?
CSc1ccccc1NC(=O)COc1ccc(Cl)cc1	15.0%	5.8%	?	-1.6%	15.5%
COc1ccc(/C=N/OC(=O)Nc2ccccc2)cc1[N+](=O)[O-]	6.0%	11.9%	15.1µM*	20.0%	23.4%
CCOCCOC(=O)COc1ccc2c(-c3ccccc3)cc(=O)oc2c1	-1.4%	1.4%	?	3.6%	-1.5%
COc1ccc(C(=O)/C=C/Nc2ccc(C)cn2)cc1OC	2.24µM*	?	8.49µM*	11.2µM*	1.58µM*
COc1ccc(NC(=O)c2cc3ccccc3o2)cc1	1.58µM*	6.51µM*	3.79µM*	?	0.562µM*
COc1ccc(NCC(=O)N/N=C/C=C/c2ccccc2[N+](=O)[O-])cc1	-2.8%	-5.0%	-16.6%	11.9%	-2.1%
CCc1cccc(NC(=O)C2CCCN2S(=O)(=O)c2ccc3nc(-c4ccccc4)[nH]c3c2)c1 (stereo unspecified)	nt	nt	-13.3%	nt	nt
O=C(/C=C/c1ccco1)NC1=NCCS1	2.24µM*	9.2µM*	10.7µM*	8.91µM*	2.51µM*
CCOc1ccccc1C1CC(=O)Nc2c1c(=O)n(C)c1ncnn21 (stereo unspecified)	nt	nt	-6.3%	1.4%	nt
C[C@H]1OC(=O)CC[C@@H]2[C@]1(C)CCC1[C@@]2(C)CC[C@@]2(C)C3CC(C)(C)CC[C@]3(CO)CC[C@]12C (stereo partly specified)	nt	nt	nt	3.9%	nt
O=C(COC(=O)C12CC3CC(CC(O)(C3)C1)C2)Nc1ccc(Br)cc1F	?	?	nt	nt	3.55µM*
CC(=O)Nc1ccc(S(=O)(=O)Nc2nc3ccccc3nc2Nc2cccc(O)c2)cc1	-6.3%	4.9%	?	nt	-0.1%
O=C(CC1S/C(=N/N=C/c2ccco2)NC1=O)Nc1ccccc1 (stereo unspecified)	-2.3%	-8.3%	-2.3%	8.5%	-9.2%
C=CCNc1nc(-c2cccs2)c(CC(=O)O)s1	1.7%	-0.8%	-0.7%	nt	-0.2%
SMILES	NPC1 prom act	ELG1 genotox	FLuc counter	SMN2 splice enh	Rab9 promoter act
CCCN1CCc2nc(N3CCN(c4ncccn4)CC3)ncc2C1	nt	nt	8.4%	nt	nt
O=C(Nc1cc2c(cc1C(=O)c1ccc(Br)cc1)OCCO2)c1ccc(Cl)cc1	nt	nt	-1.8%	10.2%	nt
CCOC(=O)CNC(c1ccccc1)c1cc(Br)ccc1NC(=O)c1ccc(Cl)cc1 (stereo unspecified)	nt	nt	1.3%	-13.5%	nt
CCCn1nc(C(=O)Nc2ccc(S(=O)(=O)Nc3nccs3)cc2)c2ccccc2c1=O	-1.9%	-1.1%	-1.1%	7.94µM*	-0.9%
Cc1ccc(C(=O)Nc2ccc(-c3csc(C)n3)cc2)cc1	2.24µM*	?	?	140.2%	?
Cc1ccccc1Nc1nc(N)nc(CSc2nnnn2C)n1	3.55µM*	?	?	12.6µM*	2.51µM*
COc1cccc(CNC(=O)C(=O)NCC(c2ccco2)S(=O)(=O)c2cccs2)c1 (stereo unspecified)	nt	nt	4.4%	nt	nt
CC(/C=N\NC(=O)c1ccc(C)nc1)=C\c1ccccc1	3.0%	1.8%	8.49µM*	7.1%	-3.0%
Cc1ccc(N2CCN(S(=O)(=O)c3nnc(NC(=O)c4cccc(F)c4)s3)CC2)cc1	nt	nt	-1.9%	nt	nt
CCOC(=O)CN1C(=O)S/C(=C/c2cc(C)n(-c3ccccn3)c2C)C1=O	?	16.7%	6.01µM*	-6.5%	3.98µM*
Cc1ccc(NC(=O)Cn2c(C)cc(C)c(C#N)c2=O)c(Cl)c1	-2.2%	-0.8%	-0.4%	1.5%	-0.1%
Cc1noc(C)c1C(=O)N1CCC2(CCCN(c3ncccn3)C2)CC1	nt	nt	nt	-9.7%	nt
O=C(c1ccncc1)N1CCC2(CC1)CN(c1ccccc1)C2	nt	nt	nt	-14.9%	nt
CCCCN1C(=O)c2ccc(C(=O)Nc3ccccc3N3CCOCC3)cc2C1=O	-3.8%	-4.6%	-10.4%	-5.6%	-2.0%
O=C1COc2cc(S(=O)(=O)CCC(=O)N3CCN(c4ccccc4)CC3)c(Cl)cc2N1	nt	nt	-6.6%	nt	nt
COC(=O)c1ccc(COn2nnc3ccccc32)cc1	1.12µM*	?	6.75µM*	12.6µM*	1µM*
CC(=O)c1sc(N/N=C\c2ccccc2O)nc1C	?	6.51µM*	3.38µM*	?	?
CC(=O)N1c2ccc(S(=O)(=O)N3CCCCCC3)cc2CC1C(=O)NC(C)C (stereo unspecified)	nt	nt	-2.2%	nt	nt
COc1ccccc1N1CCN(C(=O)CNC(=O)c2cn(-c3ccccc3OC)c(=O)c3ccccc23)CC1	7.4%	6.7%	6.75µM*	9.0%	22.2%
COc1ccc(-c2cc3cc(OC)c(OC)cc3cn2)cc1	nt	13.4%	nt	nt	nt
Cc1ccc(NCc2nc3ccccc3n2CCOc2ccccc2)cc1	4.47µM*	?	8.49µM*	12.3%[1.84 µM]	2.51µM*
CC(=O)c1ccc(NC(=O)Nc2ccccc2)cc1	0.447µM*	1.84µM*	7.57µM*	11.2µM*	0.316µM*
COc1ccc(C(=O)NC2CC(=O)N(c3ccc4c(c3)OCCO4)C2)cc1 (stereo unspecified)	nt	nt	2.6%	nt	nt
O=C(c1ccc(-c2ccccc2Cl)o1)N1CCN(c2ccccc2O)CC1	11.6%	-0.7%	?	nt	2.1%
CCOC(=O)c1c(C)oc2nc(C)nc(NCCCN3CCN(c4ccccc4OC)CC3)c12	nt	nt	-7.7%	nt	nt
O=C(CSc1nc(=O)n(Cc2ccco2)c2c1CCC2)Nc1ccccc1C(F)(F)F	nt	nt	-4.7%	nt	nt
C[n+]1c(/C=C/c2ccc3c(c2)OCO3)ccc2ccccc21	7.9%	?	10.7µM*	-95.0%	14.9%
Cn1cc(S(=O)(=O)N2CCCC2)cc1C(=O)Nc1ccc(C(F)(F)F)cc1	nt	nt	-6.0%	nt	nt
CCOc1cc(/C=N/NC(=O)c2ccc3c(c2)OCCO3)cc(Br)c1O	8.8%	10.4%	21.3µM*	nt	12.6%
